Laboratory results as given in ChEMBL document CHEMBL3433997, “St. Jude Leishmania screening dataset” (2016).

biological target: Glucose transporter (Leishmania mexicana) (UniProt O61059); experiment: ST_JUDE_LEISH: Cytotoxicity at 2uM final concentration against transgenic Leishmania Mexicana promastigotes LmGT2 that are glucose transport deficient and complemented with the L. Mexicana glucose transporter 2. Activity is measured by DNA content using SYBR green in vitro; assay type: functional

Structure (SMILES) | inhibition [%]
O=C1OC2(CN1CC1CCN(Cc3ccc(O)c(Cl)c3)CC1)c1ccccc1-c1ccccc12 | 3.94
COc1ccc(C2c3ccccc3-c3nc(N)nc(N)c3C2C)cc1 (stereo unspecified) | 0.31
C#CC(C)(CO)N1CCCC1 (stereo unspecified) | 1.64
CC(Nc1ccc2c(c1)CCC2)C(=O)Nc1cc(C(F)(F)F)ccc1N1CCOCC1 (stereo unspecified) | 11.1
COc1ccc2c(CCNc3nc(SC)ncc3C(=O)NCCc3ccc(F)cc3)c[nH]c2c1 | 1.11
CC(C)(C)c1ccc(CN2CCC(NC(=O)c3ccc(-c4ccccc4F)s3)CC2)cc1 | -2.5
COc1cccc(C=Cc2nc(=O)c3ccccc3o2)c1OC | 0.45
OC(COc1ccccc1-c1nc2ccccc2o1)CN1CCCN(CCc2ccccc2)CC1 (stereo unspecified) | -0.36
N#Cc1c(N)nc(SCC(=O)Nc2cc(C(F)(F)F)ccc2Cl)c(C#N)c1-c1cccs1 | 0.5
CN(C)CCCNc1ccnc2cc(Cl)ccc12 | -1.76
CCOC(=O)[C@H](Cc1cccc2ccccc12)NC(=O)[C@H](CCC(=O)OC(C)(C)C)NC(=O)c1ccc(N(C)Cc2cnc3nc(N)nc(N)c3n2)cc1 | 3.56
CN(C)CCOc1cc(NC(=O)Nc2ccc(-c3ccncc3)c3ccccc23)ccc1I | 1.62
O=C(C=Cc1ccc(Cl)c(Cl)c1)NCCCCCN1CCC(CCNC(=O)C(c2ccccc2)c2ccccc2)CC1 | 0.8
CCCCCCCc1c(C)nc2c(OC)cccc2c1O | -0.9
COc1ccc2nccc([C@@H](O)CN3CCC(NC[C@H](Cc4ccccc4)NC(=O)OC(C)(C)C)CC3)c2c1 | 2.75
COc1cc(NC(=O)c2cc([N+](=O)[O-])ccc2NC(=O)CNC2CCCCC2C)cc(OC)c1 (stereo unspecified) | 1.96
